# Results: PubChem BioAssay AID2279 (Southern Research Specialized Biocontainment Screening …, 2010)
# Measured potencies and affinities stand elsewhere. Calls of active or inactive are those of the source. The rule behind the calls is not given here.
# Assay: HIV-1 Env-mediated cell fusion inhibitors, dose response, CCR5-tropic Env (AID 2279)
row,Structure (SMILES),outcome
1,O=C1NC(=Nc2ccccc2Cl)S/C1=C\c1cccc([N+](=O)[O-])c1O,inactive
2,O=C(O)c1ccc(N/N=C/c2ccc(-c3cccc(Cl)c3)o2)cc1,inactive
3,CC(C)S(=O)(=O)C1=NSC2=NC(=O)/C(=C\c3ccc(OC(=O)c4ccco4)cc3)C(=N)N21,inactive
4,Cc1c(CCC(=O)O)c(=O)oc2c(C)c3occ(-c4ccc(Cl)cc4)c3cc12,inactive
5,COc1ccc(-c2coc3c(C)c4oc(=O)c(CCC(=O)O)c(C)c4cc23)cc1,inactive
6,O=C(O)CN1C(=O)/C(=C\c2cc(Br)ccc2OCc2ccc([N+](=O)[O-])cc2)SC1=S,inactive
7,CCc1nnc(NS(=O)(=O)c2ccc(NC(=S)NC(=O)/C=C/c3ccc(C(C)C)cc3)cc2)s1,inactive
8,COc1cc(/C=C2\C(=N)N3N=C(S(C)(=O)=O)SC3=NC2=O)cc(OC)c1OCCOc1ccc(C)cc1,inactive
9,COc1ccc(NS(=O)(=O)c2ccc3c(c2)[C@H]2C=CC[C@H]2[C@@H](c2ccc(C(=O)O)cc2)N3)cc1,inactive
10,O=C(O)c1ccc(/C=N/NC(=O)c2ccc(CN3c4cccc5cccc(c45)S3(=O)=O)cc2)cc1,inactive
11,COc1cc(C(c2c(C(=O)O)[nH]c3ccccc23)c2c(C(=O)O)[nH]c3ccccc23)ccc1OCc1ccccc1,inactive
12,COc1cc(/C=C2\SC(=Nc3ccccc3)N(CCc3c[nH]c4ccccc34)C2=O)ccc1OC(C)C(=O)O (stereo not drawn),inactive
13,CCOc1cc(/C=C2/C(=N)N3C(=NC2=O)SN=C3S(=O)(=O)CC)ccc1OC(=O)c1ccco1,inactive
14,O=C(O)c1ccc(-c2ccc(/C=c3/sc4nc5ccccc5n4c3=O)o2)cc1Cl,inactive
15,O=C(O)c1[nH]c2ccccc2c1C(c1cc(Cl)cc([N+](=O)[O-])c1O)c1c(C(=O)O)[nH]c2ccccc12,inactive
16,O=C(CCCN1C(=O)/C(=C/c2cccs2)SC1=S)Nc1ccc(O)c(C(=O)O)c1,inactive
17,O=C(O)CSc1nc(-c2ccc(Cl)cc2)nc2c1oc1ccccc12,inactive
18,Cc1ccccc1C(=O)Nc1cccc(C(=O)N/N=C/c2cc(Cl)cc([N+](=O)[O-])c2O)c1,inactive
19,CCCOc1ccc(C(=O)NNC(=S)NC(=O)c2cc(-c3ccccc3)nc3ccccc23)cc1,inactive

row,Structure (SMILES),outcome
1,CCOC(=O)c1c(N2C(=O)Nc3cc(Cl)c(Cl)cc3N2O)sc2c1CCCCC2,inactive
2,Cc1ccc(/C=C2\SC(=S)N(CCCC(=O)Nc3ccccc3C(=O)O)C2=O)cc1,inactive
3,Cc1cc(Cl)ccc1OC(C)C(=O)Nc1ccc(C(=O)Nc2ccccc2C(=O)O)cc1 (stereo not drawn),inactive
4,COc1cc(OC)c2c(O)c3c(c(-c4c5c(c(O)c6c(OC)cc(OC)cc46)CO[C@@H](C)[C@H]5O)c2c1)[C@H](O)[C@H](C)OC3,inactive
5,O=C1NN(c2ccc(Cl)c(Cl)c2)C(=O)/C1=C/c1ccc(-c2ccccc2C(=O)O)o1,inactive
6,N#Cc1c(-c2ccccc2)nc(SCC(=O)Nc2ccc(OC(F)(F)Cl)cc2)[nH]c1=O,inactive
7,CC(c1ccccc1)N1C(=O)c2ccc(C(=O)Nc3ccccc3C(=O)O)cc2C1=O (stereo not drawn),inactive
8,COC(=O)c1sc(-c2ccc(C(C)(C)C)cc2)cc1NC(=O)CSCC(=O)O,inactive
9,CCc1nnc(NS(=O)(=O)c2ccc(NC(=S)NC(=O)/C=C/c3ccc(F)cc3)cc2)s1,inactive
10,COc1ccc(C(=O)Nc2ccccc2C(=O)O)cc1NC(=O)C(c1ccccc1)c1ccccc1,inactive
11,CN1C(=O)/C(=C/c2ccc(C(=O)Nc3ccc(O)cc3C(=O)O)cc2)SC1=S,inactive
12,O=C(O)c1ccc(Nc2nc(-c3cc4ccccc4oc3=O)cs2)cc1O,inactive
13,O=C(O)CN1C(=O)/C(=C\c2cc(Br)ccc2OCc2ccc(Cl)cc2)SC1=S,inactive
14,O=C1NN(c2ccccc2)C(=O)/C1=C\c1cccc(OC(=O)c2cccs2)c1,inactive
15,Cc1c(Cl)cccc1NS(=O)(=O)c1ccc2c(c1)C1C=CCC1C(c1ccc(C(=O)O)cc1)N2 (stereo not drawn),inactive
16,O=C(O)CSCC(=O)N(Cc1ccccc1)c1nc(-c2ccccc2)c(-c2ccccc2)s1,inactive
17,CCOC(=O)c1sc2nc3c(SCCC(=O)O)cc(C(=O)c4cc(OC)ccc4O)cn3c(=O)c2c1C,inactive
18,O=C(NCCc1ccccc1)c1ccc2c(=O)[nH]c3c(C(=O)NCC4CCCO4)sc(=S)n3c2c1 (stereo not drawn),inactive
19,CCOc1ccc(C2C(C(=O)Nc3ccccc3)=C(C)N=c3s/c(=C/c4cccc(OCC(=O)O)c4)c(=O)n32)cc1 (stereo not drawn),inactive
